# Several values for one entry are separate records, joined by “and”; a condition that tells them apart may be missing. Identical values can stand only once. Activity calls are given as the source filed them.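 How the source made its calls, unless noted: active means compounds whose cell count with miR-34 switched on is under 0.7 times the count with it off; inactive means the rest.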
# Key:
# [1] = viability loss with induced miR-34 in A549 – imaging, A549 dox-inducible miR-34, nuclei and caspase counts, primary screen (AID 1347080); conditions: A549 miR-34 inducible, Hoechst nuclei count, 48 h
# [2] = chitosan synthesis blockers in C. neoformans – flow cytometry, Cibacron Brilliant Red staining (AID 1347148; call rule not given here;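 further: compound exposure lasted three days at 37 degrees C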); conditions: Cryptococcus neoformans chitosan, stronger effect = lower value; at 10 µM unless noted
# [3] = compounds altering viability of human ES cells (AID 493140; call rule not given here;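 further: cells exposed to compounds for four days before counting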); conditions: human embryonic stem cell survival screen; stronger effect = higher value
# [4] = compounds altering circadian rhythm period length – cell-based, LOPAC library, luminescence reporter (AID 2774; call rule not given here;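 further: values are relative to mean of DMSO wells on each plate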); conditions: circadian reporter cells, at 7 µM, actives lie on both sides
# [5] = P. berghei load reduction in hepatocytes – cell-based, HepG2, luciferase luminescence, HepG2 viability, primary screen (AID 624349; in the data active means parasite load remaining mostly below about 12%, no sharp cut-off; inactive means mostly above about 10%;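 further: 100% = mean of DMSO negative control wells on the same plate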); conditions: P. berghei liver stage in HepG2, luciferase luminescence, concentration not given here; parasite load remaining: stronger effect = lower value; viability: measured here: HepG2 viability without parasites
# [6] = test system: Hepatitis C virus NS3 helicase; test: blockers of NS3h binding to ssDNA – biochemical, fluorescence polarization, LOPAC1280 library, primary screen (AID 687035; in the data active means inhibition above about 37%); conditions: Purified HCV NS3 helicase, Cy5-dT15 ssDNA binding fluorescence polarization; stronger effect = higher value; concentration not given here
# [7] = compounds altering Cy5-DNA-NS3h complex signal – biochemical, LOPAC1280, artefact control for HCV NS3 helicase inhibitor project (AID 687037; call rule not given here); conditions: Cy5-DNA-NS3h complex fluorescence interference counterscreen
# [8] = blockers of cellular phospholipid synthesis – cell-based, LOPAC library, screen 4, primary screen (AID 1347384; call rule not given here); conditions: animal cells, phospholipid biosynthesis inhibition screen; at 10 µM
# [9] = MELAS cybrid and Rieske KO viability enhancers – cell-based, MELAS cybrids, Rieske KO mouse fibroblasts, CellTiter-Glo, primary screen (AID 1508586;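 active means mean z-score across replicates of 1.96 or higher in either the MELAS or the Rieske mutant cell line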;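 further: z relative to plate mean and SD of compound and empty wells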); conditions: low glucose
# [10] = galactose survival enhancers in mitochondrial complex I cybrids – cell-based, galactose medium, ATP luminescence, primary screen (AID 1645843;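 active means z-score of at least 1.8 in each of two replicates, scored against plate mean and spread of sample wells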;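 further: positive z means more ATP and so rescue of galactose-driven cybrid death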); conditions: complex I mutant cybrid cells, 72 h, stronger effect = higher value
# [11] = stronger effect = lower value, cell number ratio, induced over uninduced
# [12] = measured here: relative caspase fold change +Dox/-Dox
# [13] = measured here: total cells with miR-34 induction, stronger effect = lower value
# [14] = measured here: total cells without miR-34 induction
compound,measurement,setting,value
NC(=S)NCCC[C@H](N)C(=O)O,fold change,[1]; [11],0.92 (inactive) and 1.03 (inactive)
same,fold change,[1]; [12],1.34 and 0.799
same,cell count,[1]; [13],5590 and 6220
same,cell count,[1]; [14],6080 and 6060
same,fold fluorescence,[2],2.92 [at 261.4 µM] (inactive)
O=C(O)CCC/C=C\C[C@H]1[C@@H](O)CC(=O)[C@@H]1/C=C/[C@@H](O)CCc1ccccc1,fold change,[1]; [11],0.982 (inactive)
same,fold change,[1]; [12],1.03
same,cell count,[1]; [13],5860
same,cell count,[1]; [14],5960
CCCCCCCCCCCCC/C=C/[C@@H](O)[C@H](CO)NCCCCCCCC,survival,[3],61.3 (inactive)
same,fold change,[1]; [11],0.925 (inactive) and 1 (inactive)
same,fold change,[1]; [12],1.2 and 0.737
same,cell count,[1]; [13],5120 and 5820
same,cell count,[1]; [14],5540 and 5810
same,fold fluorescence,[2],10.3 (inactive)
NC(=Nc1ccccc1)NC(=O)c1nc(Cl)c(N)nc1N,period change,[4],-0.435 h (inactive)
same,parasite load remaining,[5],58.8% (inactive)
same,viability,[5],98%
same,inhibition,[6],-2% (inactive)
same,fluorescence ratio (interference),[7],1 (inactive)
same,fold change,[1]; [11],1.04 (inactive) and 0.937 (inactive) and 0.841 (inactive)
same,fold change,[1]; [12],1.01 and 1.25 and 1.03
same,cell count,[1]; [13],5840 and 3000 and 8780
same,cell count,[1]; [14],5620 and 3200 and 10400
same,fold fluorescence,[2],5.89 [at 163.5 µM] (inactive)
same,outcome,[8],inactive
same,z-score,"[9]; MELAS cybrid survival, CellTiter-Glo 48 h, stronger effect = higher value",1.28 (inactive)
same,z-score,"[9]; Rieske KO mouse fibroblast survival, CellTiter-Glo 72 h",0.859
same,z-score,[10],-0.925 (inactive) and 0.595 (inactive)
CCCC/C=C/C=C/C=C\CCCCCCCC(=O)OC,fold change,[1]; [11],0.701 (inactive)
same,fold change,[1]; [12],0.864
same,cell count,[1]; [13],3920
same,cell count,[1]; [14],5590
CCCCCCCCNC(=O)Cc1c(C)n(C(=O)c2ccc(Cl)cc2)c2ccc(OC)cc12,fold change,[1]; [11],1.03 (inactive)
same,fold change,[1]; [12],0.978
same,cell count,[1]; [13],5650
same,cell count,[1]; [14],5490
Nc1ccc2c3c(cccc13)C(=O)NC2=O,period change,[4],0.025 h (inactive)
same,inhibition,[6],-1% (inactive)
same,fluorescence ratio (interference),[7],1 (inactive)
same,fold change,[1]; [11],0.949 (inactive) and 1.13 (inactive)
same,fold change,[1]; [12],1.39 and 0.672
same,cell count,[1]; [13],8220 and 6020
same,cell count,[1]; [14],8660 and 5330
same,fold fluorescence,[2],4.37 [at 235.6 µM] (inactive)
same,outcome,[8],inactive
same,z-score,[10],0.605 (inactive)
CCCCCC1OC(O)CC1SC[C@H](NC(C)=O)C(=O)O (some centres not stated),fold change,[1]; [11],0.93 (inactive)
same,fold change,[1]; [12],1.14
same,cell count,[1]; [13],5580
same,cell count,[1]; [14],6010
CC(=O)N[C@@H](CSC/C=C(\C)CC/C=C(\C)CC/C=C(\C)CCC=C(C)C)C(=O)O,survival,[3],106 (inactive)
same,fold change,[1]; [11],0.941 (inactive) and 0.949 (inactive)
same,fold change,[1]; [12],1.39 and 0.928
same,cell count,[1]; [13],6090 and 5570
same,cell count,[1]; [14],6470 and 5860
same,fold fluorescence,[2],5.22 (inactive)

# Source: PubChem BioAssay
